Assay results from PubChem BioAssay (NCI).
Compounds without any hit were thinned out: in the full panel of roughly 83,000, 20% have a hit.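 Each cell line was grown in a 96-well plate and treated with one concentration of compound for 48 hours. Values below 10 were considered active.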 The source made the active and inactive calls.

Test system: COLO 205 colon
Assay: NCI-60 one-dose screen, 48 h (100 = growth as untreated, 0 = no growth, -100 = all killed)
Details: 10 µM
Method: Cells are grown in 96 well plates and exposed to the test compound for 48 hours. Compounds are tested at a single concentration, which is 10^-5 M for most compounds. The reported endpoint is percent growth (GI% or GIPRCNT), where numbers from 0 - 100% represent growth inhibition, and numbers from -100% - 0 represent cell death. For example, a value of 40 represents 60% growth inhibition. A value of 0 means no net growth occurred over the course of the experiment. A value of -40 indicates 40% of cells at the beginning of the experiment died by the end of the experiment. A value of -100 means all cells are dead at the end of the experiment.
NCI-60 Human Tumor Cell Lines Screen was performed using the standard one-dose NCI protocol, which is described in more detail at https://dtp.cancer.gov/discovery_development/nci-60/default.htm.
Compounds with GIPRCNT values below 10 were considered active. Activity score was based on GIPRCNT using the following formula: […]
Score is 0 for GIPRCNT values of 100 or above, 50 for GIPRCNT values of 0, and 100 for GIPRCNT values of -100.

| Compound | growth |
| --- | --- |
| COc1ccc(OC)c(/C=C/C(=O)c2nc3ccccc3n2Cc2ccc(F)cc2)c1 | -58.3% (active) |
| CCOP(=O)(OCC)C(NC(C)=O)C(=O)SCCN (stereo not given) | 128% (inactive) |
| CC12OOC(C)(OO1)C2CCC(=O)NCCNc1ccnc2cc(Cl)ccc12 (stereo not given) | 73% (inactive) |
| COC(=O)C[C@](O)(CCCC(C)C)C(=O)O[C@H]1C(OC)=C[C@@]23CCCN2CCc2cc4c(cc2[C@@H]13)OCO4 | -2.77% (active) |
| CC1=C(COCCOC(=O)c2ccc(S(=O)(=O)F)cc2)C2=C(C)C3(CC3)[C@@](C)(O)C(=O)C2=C1 | -73% (active) |
| CC12OOC(C)(OO1)C2CCC(=O)OCCNc1ccnc2cc(Cl)ccc12 (stereo not given) | -54.4% (active) |
| CC[C@]12C=CCN3CC[C@@]4(c5ccc(OC)cc5N(C)[C@H]4[C@@](O)(C(=O)OC)[C@@H]1OC(=O)CCC[P+](c1ccc(F)cc1)(c1ccc(F)cc1)c1ccc(F)cc1)[C@@H]32 | -19% (active) |
| CN(C)CCc1cn(C2CCC2)c2cccc(O)c12 | 81.1% (inactive) |
| CC[C@]12C=CCN3CC[C@@]4(c5ccc(OC)cc5N(C)[C@H]4[C@@](O)(C(=O)OC)[C@@H]1OC(=O)CCCC[P+](c1ccc(OC)cc1)(c1ccc(OC)cc1)c1ccc(OC)cc1)[C@@H]32 | -64.9% (active) |
| CC1=C(CCC=O)C2=C(C)C3(CC3)[C@@](C)(O)C(=O)C2=C1 | -71.4% (active) |
| O=C(/C=C/c1ccc(Cl)cc1Cl)c1nc2ccccc2n1Cc1ccc(F)cc1 | 83.6% (inactive) |
| C=CC[Se]C(=O)c1ccc(C(=O)[Se]CC=C)s1 | -64.7% (active) |
| CCOC(=O)C1=C(Nc2ccccc2)C(=O)OC12C(=O)Nc1ccccc12 (stereo not given) | 119% (inactive) |
| CC12OOC(C)(OO1)C2CCC(=O)NCCCNc1ccnc2cc(Cl)ccc12 (stereo not given) | -62.6% (active) |
| CC[C@]12C=CCN3CC[C@@]4(c5ccc(OC)cc5N(C)[C@H]4[C@@](O)(C(=O)OC)[C@@H]1OC(=O)CCCC[P+](C1CCCCC1)(C1CCCCC1)C1CCCCC1)[C@@H]32 | -76.6% (active) |
| COc1cc(OC)c(S(=O)(=O)N(CCCl)CCCl)cc1C(=O)/C=C/c1ccc(C)cc1 | 117% (inactive) |
| COc1cc(OC)c(S(=O)(=O)N(CCCl)CCCl)cc1C(=O)/C=C/c1cc(OC)c(OC)c(OC)c1 | -89.8% (active) |
| O=C(/C=C/c1ccccc1)c1nc2ccccc2n1Cc1ccc(Br)cc1 | -74.7% (active) |
| C#CCCCN(CCNc1ccnc2cc(Cl)ccc12)C(=O)CCC(=O)O[C@@H]1O[C@@H]2OC3(C)CC[C@H]4[C@H](C)CC[C@@H]([C@H]1C)[C@@]24OO3 | 7.04% (active) |
| O=C(/C=C/c1ccc(F)cc1)c1nc2ccccc2n1Cc1ccc(Br)cc1 | -82.4% (active) |

| Compound | growth |
| --- | --- |
| COc1cc(OC)c(/C=C/C(=O)c2nc3ccccc3n2Cc2ccc(F)cc2)c(OC)c1 | 108% (inactive) |
| O=C(NC([Se])=NC1CCCCC1)c1ccccc1 | 49.2% (inactive) |
| CC[C@]12C=CCN3CC[C@@]4(c5ccc(OC)cc5N(C)[C@H]4[C@@](O)(C(=O)OC)[C@@H]1OC(=O)CCC[P+](C1CCCCC1)(C1CCCCC1)C1CCCCC1)[C@@H]32 | -63.6% (active) |
| COC(=O)c1ccc(-n2cc(CCCN(CCNc3ccnc4cc(Cl)ccc34)C(=O)CCC(=O)O[C@@H]3O[C@@H]4OC5(C)CC[C@H]6[C@H](C)CC[C@@H]([C@H]3C)[C@@]46OO5)nn2)cc1 | 14.8% (inactive) |
| O=C(/C=C/c1cccc(Br)c1)c1nc2ccccc2n1Cc1ccc(Br)cc1 | -34.1% (active) |
| CC(C)N=C([Se])NC(=O)c1ccccc1 | -11.7% (active) |
| CCC[Se]C(=O)c1ccc(C(=O)[Se]CCC)s1 | -85.7% (active) |
| COC(=O)CCn1c(-c2ccc(-n3cc(-c4ccc(O[C@H]5O[C@@H]6OC7(C)CC[C@H]8[C@H](C)CC[C@@H]([C@H]5C)[C@@]68OO7)cc4)nn3)cc2)nc2ccccc21 | -26.6% (active) |
| O=C(NCCCCC(c1ccc(F)cc1)c1ccc(F)cc1)Nc1ccc([N+](=O)[O-])c(C(F)(F)F)c1 | -100% (active) |
| C#CC[Se]C(=O)c1ccc(C(=O)[Se]CC#C)s1 | 86% (inactive) |
| C[C@H]1[C@H](OC(=O)CCC(=O)N(CCCc2cn(-c3ccc(CN4CCOCC4)cc3)nn2)CCNc2ccnc3cc(Cl)ccc23)O[C@@H]2OC3(C)CC[C@H]4[C@H](C)CC[C@@H]1[C@@]24OO3 | -30.1% (active) |
| CC[C@@]12CC(C(=O)OC)=C3Nc4cc5c(cc4[C@@]34CCN(C[C@H]3O[C@H]31)[C@@H]24)[C@@H]1[C@H](O5)[C@@H](O)[C@@]2(CC)CC(C(=O)OC)=C3Nc4cc(OC)ccc4[C@@]34CCN1[C@@H]24 | -59.1% (active) |
| C[C@H]1[C@H](OC(=O)CCC(=O)N(CCCc2cn(-c3ccc([N+](=O)[O-])cc3)nn2)CCNc2ccnc3cc(Cl)ccc23)O[C@@H]2OC3(C)CC[C@H]4[C@H](C)CC[C@@H]1[C@@]24OO3 | 20.1% (inactive) |
| CC1=C2C(=C[C@@](C)(COP(=O)(Oc3ccccc3)Oc3ccccc3)[C@@H]2O)C(=O)[C@@](C)(O)C12CC2 | -95.8% (active) |
| C=CC[Se]C(=O)c1cncc(C(=O)[Se]CC=C)c1 | -47.3% (active) |
| COc1ccc(/C=C/C(=O)c2nc3ccccc3n2Cc2ccc(Br)cc2)cc1 | 91.4% (inactive) |
| CC(C)N=C([Se])NC(=O)c1cccs1 | 84.7% (inactive) |
| CC(=O)Oc1ccccc1C(=O)[Se]C(=NC(C)C)NC(C)C | -69% (active) |
| COC(=O)C[C@](O)(CCC(C)C)C(=O)O[C@H]1C(OC)=C[C@@]23CCCN2CCc2cc4c(cc2[C@@H]13)OCO4 | -55.4% (active) |
| O=C(/C=C/c1ccc(Cl)cc1)c1nc2ccccc2n1Cc1ccc(Br)cc1 | 93.6% (inactive) |
